GAA inhib: alpha-glucosidase (human) inhibition. purified human GAA, 4-MU-alpha-glucoside fluorescence. Potency, µM (doses to about 76.9 µM), hits mostly inhibitors. actives 0.005% (n = 200,000)
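Human enzyme at 4 nM with 400 uM 4-methylumbelliferyl-alpha-D-pyranoside, citrate/phosphate buffer pH 5.0, 0.005% Tween-20, 20 min at room temperature. Compounds up to 77 uM. 4-MU fluorescence (Ex 365/Em 440) read after NaOH/glycine stop; AC50 from Hill fit.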
GALK inhibitor: inhibitors of human galactokinase. Purified GALK, Kinase-Glo residual ATP luminescence. P51570. actives 0.007% (n = 270,000). AID 1868. Potency, µM (top dose mostly 57.5 µM), actives largely listed as inhibitors
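Quantitative HTS: GALK 5 nM, ATP 35 uM, galactose 100 uM, 1 h room temperature, then luciferase-based ATP detection.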
PKM2 activator: PKM2 (human) enzyme activation | purified PKM2, Kinase-Glo ATP luminescence, activation; response scale: 0% is enzyme alone, no compound | actives 0.34% (n = 260,000) | AID 1631 | Potency, µM (titrated, usually from 57.5 µM), most hits filed as activators | P14618; note: nearly all actives have a fitted effect of over 55% in size
Target sequence (P14618 whole entry, looked up): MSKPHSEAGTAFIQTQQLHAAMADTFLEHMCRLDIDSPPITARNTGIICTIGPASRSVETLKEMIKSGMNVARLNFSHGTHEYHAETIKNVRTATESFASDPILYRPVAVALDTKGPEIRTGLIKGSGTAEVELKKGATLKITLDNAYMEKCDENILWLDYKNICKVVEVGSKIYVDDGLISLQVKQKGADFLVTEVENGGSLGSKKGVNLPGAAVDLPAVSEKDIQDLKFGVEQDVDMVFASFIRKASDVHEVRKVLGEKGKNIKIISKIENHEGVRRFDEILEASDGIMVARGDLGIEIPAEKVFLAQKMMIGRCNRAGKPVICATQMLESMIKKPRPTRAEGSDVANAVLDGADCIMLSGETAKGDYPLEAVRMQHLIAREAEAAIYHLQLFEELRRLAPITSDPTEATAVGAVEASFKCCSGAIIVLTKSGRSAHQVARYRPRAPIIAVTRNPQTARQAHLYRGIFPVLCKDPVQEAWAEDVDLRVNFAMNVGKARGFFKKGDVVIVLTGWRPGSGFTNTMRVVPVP
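ATP formation by purified human PK-M2, quantified via coupled luciferase luminescence after 1 h at room temperature with 0.1 mM ADP and 0.5 mM PEP final.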
GAA spleen mod: inhibitors or activators of human alpha-glucosidase in spleen homogenate; P10253; human spleen homogenate, 4-MU-alpha-glucoside fluorescence; Potency, µM (doses to about 79.9 µM), actives largely listed as inhibitors; actives 0.006% (n = 240,000); AID 2112
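Human spleen homogenate (1 ug) incubated with compounds and 1 mM 4-methylumbelliferyl-alpha-D-glucopyranoside in pH 5.0 citrate/phosphate buffer, 37 C, 40 min. Stopped at pH 10; 4-MU fluorescence (Ex 365/Em 440 nm); AC50 by Hill fit.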
GAA glycogen: GAA glycogen-cleavage inhibition or activation. P10253. AID 2100. recombinant GAA, glycogen substrate, Amplex Red glucose oxidase fluorescence. Potency, µM (doses to about 76.4 µM), actives largely listed as inhibitors. actives 0.38% (n = 300,000);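 note: the screen sought inhibitors and activators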
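qHTS, 1536-well; enzyme 4 nM final; cpd up to 77 uM; substrate bovine liver glycogen 30 ug; 50 mM citrate/phosphate pH 5.0, 0.01% Tween-20; 37 C, 40 min; Amplex Red detection 45 min RT; Hill fit → AC50.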
Numbers stand for hits; 0 = inactive; ? = inconclusive; - = no result shown; [ ] = remark or other dose. In the library only some 0.63% were active in any assay of this set; here they are far more common. Calls come from the whole dose curve; as a rule, active = well fitted curve in the direction sought with a large enough effect; inconclusive = small, poorly fitted or top-dose-only effect, or another doubt; inactive = no such curve, though single readings can be large; an effect the other way counts as inactive or inconclusive.

SMILES	GAA inhib	GALK inhibitor	PKM2 activator	GAA spleen mod	GAA glycogen
COc1ccc(N2Nc3n[nH]c(N)c3N2)cc1	0	0	0	?	25µM
Nc1cc([N+](=O)[O-])ccc1O	0	0	0	0	?
Cc1nn(CCC(=O)N2CCN(S(=O)(=O)c3ccc(Cl)cc3)CC2)c(C)c1C	-	0	22µM	-	-
Cn1c(-c2cccc([N+](=O)[O-])c2)cnc1NCc1cccc([N+](=O)[O-])c1	0	0	0	0	22µM
CCn1c(SCC(=O)c2ccc(O)c(O)c2)nnc1-c1ccccc1	?	0	0	0	7.94µM
Cc1ccc(NC(=O)c2cc(S(=O)(=O)N3CCCCC3)c[nH]2)cc1N(C)C	-	-	-	-	0
COc1ccccc1N1C(=O)N(C(C)=O)C2C1Nc1ccccc1N2C (centres undefined)	0	0	0	0	35µM
COc1cc(/C=N/N=C2/C(=O)Nc3ccccc32)ccc1O	?	0	0	0	0
O=C(CCCn1c(SCC(=O)c2ccc(O)c(O)c2)nc2ccccc2c1=O)NCC1CCCO1 (centres undefined)	0	0	0	0	5.58µM
CCOC(=O)Nc1ccc2c(c1)Nc1ccccc1S2	0	0	0	0	14µM
Nc1nc(-c2ccccc2)c(-c2ccccc2)s1	0	-	0	0	0
CCN1C(=O)c2cccc3c(S(=O)(=O)Nc4ccccn4)ccc1c23	0	0	?	0	0
CCOC(=O)c1ccn(-c2nc(-c3cccc(OC)c3)cc(C(F)(F)F)n2)n1	-	-	-	-	0
Cc1ccc(-c2cnc(NCc3c(F)cccc3Cl)n2C)cc1	-	-	-	-	22µM
CCOC(=O)c1ccc(N2C(=O)c3n[nH]c(-c4ccco4)c3C2c2cccc(O)c2)cc1 (centres undefined)	-	-	-	-	0
Nc1nc(-c2ccccc2)c(-c2ccc([N+](=O)[O-])cc2)s1	0	0	20µM	0	0
COc1ccc(-c2cc(C(=O)Nc3c(Cl)cccc3Cl)no2)cc1OC	-	-	-	-	0
COc1ccc2c(c1)c1ncn(Cc3ccco3)c(=O)c1n2C	?	0	1.26µM	0	0
O=C(Cc1ccccc1)NC1CCN(S(=O)(=O)c2cccc(F)c2)CC1	0	0	28µM	0	0
O=C1CC(c2ccc(O)c(O)c2)Oc2c1ccc(O)c2O (centres undefined)	-	0	0	0	11µM
CCOC(=O)N1CCN(c2ccc(O)cc2)CC1	0	0	0	0	25µM
Cn1cnnc1SCC(=O)N1N=C2/C(=C/c3ccco3)CCCC2C1c1ccco1 (centres undefined)	0	0	28.2µM	0	0
COC(=O)c1cc(Oc2ccc(C(=O)OC)cc2N)cc(C(=O)OC)c1	0	0	0	0	0
O=C(Cc1cccs1)N1CCN(S(=O)(=O)c2ccc(Br)cc2)CC1	0	-	3.16µM	0	0
Cc1ccc(CNC(=O)C(C)n2nc(C)n3c(cc4sccc43)c2=O)cc1 (centres undefined)	-	-	-	-	0
SMILES	GAA inhib	GALK inhibitor	PKM2 activator	GAA spleen mod	GAA glycogen
O=C(Cc1ccc2c(c1)OCCO2)N1CCN(S(=O)(=O)c2cccc(Cl)c2Cl)CC1	?	0	2.82µM	0	0
COc1ccccc1NC(=O)N(Cc1ccco1)Cc1cc2cc(C)cc(C)c2[nH]c1=O	0	0	0	0	0
COc1ccc(NC(=O)Cn2c(=O)n(C(C)C)c(=O)c3oc4ccccc4c32)cc1Cl	-	-	-	-	0
CCOc1ccc(-n2c(=O)c3c(C)c(C)sc3n(CC(=O)c3ccccc3)c2=O)cc1	-	-	-	-	0
O=C(O)/C=C/c1ccc(O)c(O)c1	0[15.4 µM]	0	0	?	7.94µM
COc1ccc(CCNC(=O)CCCn2c(=O)c3ccccc3n(Cc3ccccc3)c2=O)cc1OC	-	-	-	-	0
COCCCN1C(=O)c2[nH]nc(-c3ccccc3O)c2C1c1ccc(OC)cc1 (centres undefined)	-	-	-	-	0
Cc1ccc(CSc2ccc3nnc(CCNS(=O)(=O)c4ccc(C)cc4)n3n2)cc1	-	-	-	-	0
COc1ccc(C2C(CC(=O)O)=C(O)C(=O)N2c2ccccc2)cc1 (centres undefined)	0	0	0	0	14µM
CC(=O)N1CCc2nc3sc(C(=O)Nc4ccc(Cl)cc4F)c(N)c3c(C(F)(F)F)c2C1	-	-	-	-	0
Cc1cccn2c(Nc3ccccc3)c(-c3ccc(N4CCOCC4)cc3)nc12	-	-	-	-	3.98µM
CCOc1ccc(-n2nnc3c(=O)n(CC(=O)Nc4cc(C)on4)cnc32)cc1	-	-	16µM	0	0
O=C(O)/C=C/C(=O)Nc1ccc(O)cc1	0	-	0	0	32µM
COc1ccc(CNc2ncc(-c3ccccc3)n2C)cc1	-	0	0	-	?
CCCCn1c(SCC(=O)c2ccc(O)c(O)c2)nc2ccsc2c1=O	0	0	0	0	28.2µM
Cc1ccc2c(CC(=O)NCc3ccccc3)coc2c1C	-	-	-	-	0
Cc1cc2oc(=O)sc2cc1NS(=O)(=O)c1cccc2cccnc12	-	0	32µM	-	0
Cc1cc(C)cc(-n2c(SCC(=O)Nc3ccccc3F)nc3c(oc4ccccc43)c2=O)c1	-	-	-	-	0
COc1ccccc1Cn1c(=S)[nH]c2cc(C(=O)N3CCN(c4ccccc4OC)CC3)ccc2c1=O	-	0	-	-	0
COc1ccc(N2CCN(C(=O)C3CCN(S(=O)(=O)c4cnc[nH]4)CC3)CC2)cc1	-	-	-	-	0
COc1ccc(NC(=O)CN2C(=O)COc3ccc(S(=O)(=O)N4CCCCC4)cc32)cc1Cl	-	-	-	-	0
Clc1ccccc1CONc1ncnc2nonc12	0	-	16µM	0	0

From PubChem
